Tests used:
[1] = biological target: T1, Serine/threonine-protein kinase Nek9 (Homo sapiens) (UniProt Q8TD19); conditions: at 1 µM;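 note: each value is a mean percent inhibition of NEK9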
T1 sequence (whole entry): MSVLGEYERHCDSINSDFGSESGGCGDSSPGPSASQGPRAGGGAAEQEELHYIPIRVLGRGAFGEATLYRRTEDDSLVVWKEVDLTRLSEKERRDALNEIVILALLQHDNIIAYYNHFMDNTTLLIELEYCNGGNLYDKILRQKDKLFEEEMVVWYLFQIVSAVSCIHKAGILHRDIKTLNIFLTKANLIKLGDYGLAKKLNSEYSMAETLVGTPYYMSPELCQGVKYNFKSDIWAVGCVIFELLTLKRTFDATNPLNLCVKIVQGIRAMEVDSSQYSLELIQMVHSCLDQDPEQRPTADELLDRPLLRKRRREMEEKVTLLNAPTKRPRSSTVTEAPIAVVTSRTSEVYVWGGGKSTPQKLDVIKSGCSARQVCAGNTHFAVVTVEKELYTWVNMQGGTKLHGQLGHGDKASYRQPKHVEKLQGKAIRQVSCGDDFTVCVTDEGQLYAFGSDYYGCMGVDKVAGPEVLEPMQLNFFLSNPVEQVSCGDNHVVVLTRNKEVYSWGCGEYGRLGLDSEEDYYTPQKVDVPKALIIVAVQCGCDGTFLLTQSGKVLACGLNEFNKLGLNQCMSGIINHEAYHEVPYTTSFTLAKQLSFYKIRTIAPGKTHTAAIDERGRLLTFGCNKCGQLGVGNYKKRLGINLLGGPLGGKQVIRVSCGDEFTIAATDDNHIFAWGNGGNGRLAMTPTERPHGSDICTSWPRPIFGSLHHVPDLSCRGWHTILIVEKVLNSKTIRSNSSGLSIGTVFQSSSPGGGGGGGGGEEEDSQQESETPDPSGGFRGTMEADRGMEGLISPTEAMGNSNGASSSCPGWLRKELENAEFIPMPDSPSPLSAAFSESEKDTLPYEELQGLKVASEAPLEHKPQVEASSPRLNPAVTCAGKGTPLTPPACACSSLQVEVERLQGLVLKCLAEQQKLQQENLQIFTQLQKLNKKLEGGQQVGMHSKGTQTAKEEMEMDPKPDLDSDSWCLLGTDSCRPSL

[2] = biological target: Serine/threonine-protein kinase PLK1 (Homo sapiens) (UniProt P53350); conditions: at 0.1 µM
[3] = biological target: Serine/threonine-protein kinase PLK1 (Homo sapiens) (UniProt P53350); conditions: at 1 µM
[4] = biological target: T2, Dual specificity protein kinase TTK (Homo sapiens) (UniProt P33981); conditions: at 0.1 µM
T2 sequence (whole entry): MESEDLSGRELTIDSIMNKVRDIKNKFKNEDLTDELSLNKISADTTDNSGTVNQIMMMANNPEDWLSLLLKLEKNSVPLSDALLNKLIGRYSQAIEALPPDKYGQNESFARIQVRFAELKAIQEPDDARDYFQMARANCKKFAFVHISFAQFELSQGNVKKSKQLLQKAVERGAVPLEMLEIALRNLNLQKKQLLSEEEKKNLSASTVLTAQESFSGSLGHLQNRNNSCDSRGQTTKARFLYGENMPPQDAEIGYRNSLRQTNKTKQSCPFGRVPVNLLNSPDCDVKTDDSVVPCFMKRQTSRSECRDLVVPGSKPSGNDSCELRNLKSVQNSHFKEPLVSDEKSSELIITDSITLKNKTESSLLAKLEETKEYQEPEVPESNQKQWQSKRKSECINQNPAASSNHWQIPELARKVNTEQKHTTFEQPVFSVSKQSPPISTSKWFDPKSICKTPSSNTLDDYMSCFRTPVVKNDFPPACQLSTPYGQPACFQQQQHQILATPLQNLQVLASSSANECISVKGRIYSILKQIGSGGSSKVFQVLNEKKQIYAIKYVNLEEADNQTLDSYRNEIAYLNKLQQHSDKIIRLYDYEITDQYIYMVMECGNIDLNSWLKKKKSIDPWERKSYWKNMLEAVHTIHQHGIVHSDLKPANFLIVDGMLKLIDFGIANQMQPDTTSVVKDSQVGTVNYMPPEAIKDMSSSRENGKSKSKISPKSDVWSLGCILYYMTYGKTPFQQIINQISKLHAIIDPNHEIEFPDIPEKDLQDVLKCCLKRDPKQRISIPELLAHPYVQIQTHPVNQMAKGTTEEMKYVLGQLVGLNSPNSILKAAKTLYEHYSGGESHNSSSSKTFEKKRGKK

[5] = test system: T3, Receptor-type tyrosine-protein kinase FLT3 (Homo sapiens), P36888 [D835Y]; conditions: at 1 µM
T3 sequence (whole entry): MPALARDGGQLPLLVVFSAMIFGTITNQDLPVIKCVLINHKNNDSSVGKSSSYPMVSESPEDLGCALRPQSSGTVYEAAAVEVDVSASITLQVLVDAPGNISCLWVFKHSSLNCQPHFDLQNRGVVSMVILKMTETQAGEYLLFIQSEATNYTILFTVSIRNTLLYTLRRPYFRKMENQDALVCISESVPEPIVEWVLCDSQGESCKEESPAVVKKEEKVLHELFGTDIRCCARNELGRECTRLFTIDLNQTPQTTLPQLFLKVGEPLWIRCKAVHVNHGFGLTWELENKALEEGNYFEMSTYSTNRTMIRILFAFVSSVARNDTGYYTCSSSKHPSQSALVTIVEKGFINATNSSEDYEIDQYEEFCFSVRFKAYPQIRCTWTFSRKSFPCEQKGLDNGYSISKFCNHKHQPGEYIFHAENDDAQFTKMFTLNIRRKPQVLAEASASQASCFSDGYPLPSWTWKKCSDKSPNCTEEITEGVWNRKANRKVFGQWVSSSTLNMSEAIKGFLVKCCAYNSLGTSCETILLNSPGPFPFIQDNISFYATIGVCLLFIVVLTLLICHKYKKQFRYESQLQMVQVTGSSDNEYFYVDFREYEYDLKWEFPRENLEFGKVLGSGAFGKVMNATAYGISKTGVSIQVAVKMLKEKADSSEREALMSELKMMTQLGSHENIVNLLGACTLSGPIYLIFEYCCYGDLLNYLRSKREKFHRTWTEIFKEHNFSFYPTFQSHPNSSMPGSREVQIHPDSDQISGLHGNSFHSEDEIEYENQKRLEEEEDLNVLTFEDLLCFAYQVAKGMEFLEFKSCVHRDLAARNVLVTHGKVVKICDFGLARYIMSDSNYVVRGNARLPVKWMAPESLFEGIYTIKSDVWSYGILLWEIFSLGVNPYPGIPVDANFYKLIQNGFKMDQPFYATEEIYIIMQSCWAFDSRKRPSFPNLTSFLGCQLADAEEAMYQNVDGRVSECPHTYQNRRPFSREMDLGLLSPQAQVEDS

[6] = biological target: Vascular endothelial growth factor receptor 3 (Homo sapiens) (UniProt P35916); conditions: at 0.1 µM
[7] = biological target: Vascular endothelial growth factor receptor 3 (Homo sapiens) (UniProt P35916); conditions: at 1 µM
[8] = biological target: Macrophage colony-stimulating factor 1 receptor (Homo sapiens) (UniProt P07333); conditions: at 0.1 µM
[9] = biological target: Macrophage colony-stimulating factor 1 receptor (Homo sapiens) (UniProt P07333); conditions: at 1 µM
[10] = biological target: Tyrosine-protein kinase Fyn (Homo sapiens) (UniProt P06241); conditions: at 0.1 µM
Tyrosine-protein kinase Fyn (Homo sapiens), sequence (P06241 2-537 limits assumed): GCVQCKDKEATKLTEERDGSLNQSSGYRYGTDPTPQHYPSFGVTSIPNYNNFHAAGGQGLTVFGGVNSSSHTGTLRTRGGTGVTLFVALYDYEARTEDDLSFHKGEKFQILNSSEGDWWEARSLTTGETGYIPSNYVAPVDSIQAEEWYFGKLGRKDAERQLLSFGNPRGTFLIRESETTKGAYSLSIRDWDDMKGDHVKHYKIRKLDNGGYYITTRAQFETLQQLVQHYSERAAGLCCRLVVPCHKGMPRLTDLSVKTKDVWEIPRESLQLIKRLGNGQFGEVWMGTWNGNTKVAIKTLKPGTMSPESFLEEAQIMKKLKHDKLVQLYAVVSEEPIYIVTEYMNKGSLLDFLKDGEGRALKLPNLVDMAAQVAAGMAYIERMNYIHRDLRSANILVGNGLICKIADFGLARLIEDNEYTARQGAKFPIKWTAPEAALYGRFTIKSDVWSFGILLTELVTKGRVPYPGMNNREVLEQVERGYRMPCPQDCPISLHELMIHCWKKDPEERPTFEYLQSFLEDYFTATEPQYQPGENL

[11] = biological target: Tyrosine-protein kinase Fyn (Homo sapiens) (UniProt P06241); conditions: at 1 µM
[12] = biological target: Tyrosine-protein kinase HCK (Homo sapiens) (UniProt P08631); conditions: at 0.1 µM
Tyrosine-protein kinase HCK (Homo sapiens), sequence (P08631 2-526 limits assumed): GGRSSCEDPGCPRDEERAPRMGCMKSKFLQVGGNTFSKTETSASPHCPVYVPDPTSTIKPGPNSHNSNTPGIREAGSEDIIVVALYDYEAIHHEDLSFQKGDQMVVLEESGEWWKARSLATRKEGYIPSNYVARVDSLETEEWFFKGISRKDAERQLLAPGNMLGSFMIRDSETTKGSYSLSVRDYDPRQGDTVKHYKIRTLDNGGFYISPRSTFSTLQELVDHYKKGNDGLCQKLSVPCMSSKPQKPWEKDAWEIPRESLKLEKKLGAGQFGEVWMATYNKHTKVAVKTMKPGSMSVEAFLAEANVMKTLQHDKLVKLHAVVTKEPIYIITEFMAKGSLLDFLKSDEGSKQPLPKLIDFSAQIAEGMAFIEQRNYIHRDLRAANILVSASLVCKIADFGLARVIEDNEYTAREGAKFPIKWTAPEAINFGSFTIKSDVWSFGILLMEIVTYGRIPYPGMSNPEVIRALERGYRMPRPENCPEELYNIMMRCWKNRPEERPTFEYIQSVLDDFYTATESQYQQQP

[13] = biological target: Tyrosine-protein kinase HCK (Homo sapiens) (UniProt P08631); conditions: at 1 µM
[14] = biological target: Insulin-like growth factor 1 receptor (Homo sapiens) (UniProt P08069); conditions: at 0.1 µM
Insulin-like growth factor 1 receptor (Homo sapiens), sequence (P08069 31-736 limits assumed): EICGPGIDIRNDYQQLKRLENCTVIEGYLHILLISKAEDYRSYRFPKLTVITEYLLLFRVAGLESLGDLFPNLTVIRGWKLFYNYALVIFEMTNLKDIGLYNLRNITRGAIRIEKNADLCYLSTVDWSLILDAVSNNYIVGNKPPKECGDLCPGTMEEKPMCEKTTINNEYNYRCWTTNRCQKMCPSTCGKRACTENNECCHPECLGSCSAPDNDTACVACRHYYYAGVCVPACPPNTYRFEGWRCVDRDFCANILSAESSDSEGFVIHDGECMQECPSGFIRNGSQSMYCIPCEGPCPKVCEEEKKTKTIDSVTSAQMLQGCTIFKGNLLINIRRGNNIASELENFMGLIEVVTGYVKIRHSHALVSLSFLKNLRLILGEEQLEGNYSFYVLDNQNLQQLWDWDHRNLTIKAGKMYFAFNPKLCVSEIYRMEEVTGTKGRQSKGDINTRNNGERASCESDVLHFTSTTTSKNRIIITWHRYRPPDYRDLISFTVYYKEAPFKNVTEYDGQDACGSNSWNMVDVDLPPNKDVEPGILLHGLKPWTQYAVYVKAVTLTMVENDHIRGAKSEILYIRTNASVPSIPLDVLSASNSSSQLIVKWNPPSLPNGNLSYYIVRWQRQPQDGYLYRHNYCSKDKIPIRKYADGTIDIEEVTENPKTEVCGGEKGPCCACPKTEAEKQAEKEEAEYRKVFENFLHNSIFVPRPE
Insulin-like growth factor 1 receptor (Homo sapiens), sequence (P08069 741-1367 limits assumed): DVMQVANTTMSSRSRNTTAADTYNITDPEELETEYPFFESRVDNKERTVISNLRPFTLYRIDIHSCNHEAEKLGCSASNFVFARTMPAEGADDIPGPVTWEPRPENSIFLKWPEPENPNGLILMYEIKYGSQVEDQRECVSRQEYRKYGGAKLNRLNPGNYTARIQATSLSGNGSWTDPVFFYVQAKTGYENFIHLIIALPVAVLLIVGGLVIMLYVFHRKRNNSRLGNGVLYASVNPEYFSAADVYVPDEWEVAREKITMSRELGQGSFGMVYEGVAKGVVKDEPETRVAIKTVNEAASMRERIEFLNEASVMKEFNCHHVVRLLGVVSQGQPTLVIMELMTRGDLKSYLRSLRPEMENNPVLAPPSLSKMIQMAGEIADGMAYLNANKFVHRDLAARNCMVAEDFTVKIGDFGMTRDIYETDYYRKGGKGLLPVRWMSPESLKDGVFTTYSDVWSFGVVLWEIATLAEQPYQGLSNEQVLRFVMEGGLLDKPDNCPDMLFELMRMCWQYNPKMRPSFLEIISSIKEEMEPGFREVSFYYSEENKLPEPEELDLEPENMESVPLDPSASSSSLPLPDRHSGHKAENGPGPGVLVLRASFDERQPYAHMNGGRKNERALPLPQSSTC

[15] = biological target: Insulin-like growth factor 1 receptor (Homo sapiens) (UniProt P08069); conditions: at 1 µM
[16] = biological target: Insulin receptor (Homo sapiens) (UniProt P06213); conditions: at 0.1 µM
Insulin receptor (Homo sapiens), sequence (P06213 28-758 limits assumed): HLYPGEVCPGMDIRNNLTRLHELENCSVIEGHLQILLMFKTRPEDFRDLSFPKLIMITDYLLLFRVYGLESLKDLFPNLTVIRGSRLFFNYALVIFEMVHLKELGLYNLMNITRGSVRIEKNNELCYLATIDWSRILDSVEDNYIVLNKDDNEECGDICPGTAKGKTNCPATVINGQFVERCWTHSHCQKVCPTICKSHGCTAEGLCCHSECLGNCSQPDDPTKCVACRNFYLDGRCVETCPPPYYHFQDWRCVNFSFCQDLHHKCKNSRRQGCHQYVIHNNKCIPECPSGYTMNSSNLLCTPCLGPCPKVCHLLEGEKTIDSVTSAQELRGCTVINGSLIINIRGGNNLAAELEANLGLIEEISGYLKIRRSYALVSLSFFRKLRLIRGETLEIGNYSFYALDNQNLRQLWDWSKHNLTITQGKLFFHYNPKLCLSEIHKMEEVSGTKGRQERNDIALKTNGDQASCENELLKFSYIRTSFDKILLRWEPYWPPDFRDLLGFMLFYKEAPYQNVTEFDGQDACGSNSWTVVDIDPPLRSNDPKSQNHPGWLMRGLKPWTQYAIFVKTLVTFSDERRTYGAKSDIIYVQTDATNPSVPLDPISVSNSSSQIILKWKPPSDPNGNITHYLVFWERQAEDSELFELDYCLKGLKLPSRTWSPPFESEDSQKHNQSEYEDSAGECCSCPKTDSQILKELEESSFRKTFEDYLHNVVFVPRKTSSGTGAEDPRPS
Insulin receptor (Homo sapiens), sequence (P06213 763-1382 limits assumed): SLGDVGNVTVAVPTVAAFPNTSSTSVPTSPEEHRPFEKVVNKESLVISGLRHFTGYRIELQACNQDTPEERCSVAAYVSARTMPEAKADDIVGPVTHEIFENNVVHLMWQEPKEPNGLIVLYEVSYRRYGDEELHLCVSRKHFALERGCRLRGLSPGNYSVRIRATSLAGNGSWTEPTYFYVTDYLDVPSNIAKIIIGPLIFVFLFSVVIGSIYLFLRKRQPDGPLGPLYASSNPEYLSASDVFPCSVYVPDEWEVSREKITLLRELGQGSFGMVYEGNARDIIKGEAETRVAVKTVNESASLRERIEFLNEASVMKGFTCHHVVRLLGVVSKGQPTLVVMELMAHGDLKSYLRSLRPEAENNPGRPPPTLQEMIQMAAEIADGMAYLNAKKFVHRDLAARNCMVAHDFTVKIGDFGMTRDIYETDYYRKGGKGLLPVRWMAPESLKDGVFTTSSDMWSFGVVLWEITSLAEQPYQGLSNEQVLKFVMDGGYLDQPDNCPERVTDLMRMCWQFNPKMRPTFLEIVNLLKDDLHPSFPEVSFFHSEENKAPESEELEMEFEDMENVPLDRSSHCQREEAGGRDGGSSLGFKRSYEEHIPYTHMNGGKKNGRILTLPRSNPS

[17] = biological target: Insulin receptor (Homo sapiens) (UniProt P06213); conditions: at 1 µM
[18] = biological target: Insulin receptor-related protein (Homo sapiens) (UniProt P14616); conditions: at 0.1 µM
Insulin receptor-related protein (Homo sapiens), sequence (P14616 27-742 limits assumed): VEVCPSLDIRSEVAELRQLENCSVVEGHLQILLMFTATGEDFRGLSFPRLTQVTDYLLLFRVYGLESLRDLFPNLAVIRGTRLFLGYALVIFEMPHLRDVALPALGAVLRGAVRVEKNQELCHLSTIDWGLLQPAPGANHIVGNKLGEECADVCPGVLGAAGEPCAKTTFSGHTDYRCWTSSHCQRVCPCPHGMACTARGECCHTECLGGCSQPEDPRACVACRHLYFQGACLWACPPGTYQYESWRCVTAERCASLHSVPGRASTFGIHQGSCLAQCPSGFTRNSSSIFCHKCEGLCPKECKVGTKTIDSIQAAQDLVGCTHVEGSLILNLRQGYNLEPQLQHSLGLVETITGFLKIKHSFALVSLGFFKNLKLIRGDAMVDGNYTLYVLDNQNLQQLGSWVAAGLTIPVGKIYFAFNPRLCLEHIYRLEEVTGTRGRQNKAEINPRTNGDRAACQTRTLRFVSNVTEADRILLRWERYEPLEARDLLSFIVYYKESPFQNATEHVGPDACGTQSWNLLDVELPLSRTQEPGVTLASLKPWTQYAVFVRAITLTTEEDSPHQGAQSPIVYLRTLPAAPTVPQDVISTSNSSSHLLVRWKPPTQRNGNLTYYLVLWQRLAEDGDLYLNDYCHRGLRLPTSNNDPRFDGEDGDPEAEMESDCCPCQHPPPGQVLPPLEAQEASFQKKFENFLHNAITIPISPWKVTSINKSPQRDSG
Insulin receptor-related protein (Homo sapiens), sequence (P14616 747-1297 limits assumed): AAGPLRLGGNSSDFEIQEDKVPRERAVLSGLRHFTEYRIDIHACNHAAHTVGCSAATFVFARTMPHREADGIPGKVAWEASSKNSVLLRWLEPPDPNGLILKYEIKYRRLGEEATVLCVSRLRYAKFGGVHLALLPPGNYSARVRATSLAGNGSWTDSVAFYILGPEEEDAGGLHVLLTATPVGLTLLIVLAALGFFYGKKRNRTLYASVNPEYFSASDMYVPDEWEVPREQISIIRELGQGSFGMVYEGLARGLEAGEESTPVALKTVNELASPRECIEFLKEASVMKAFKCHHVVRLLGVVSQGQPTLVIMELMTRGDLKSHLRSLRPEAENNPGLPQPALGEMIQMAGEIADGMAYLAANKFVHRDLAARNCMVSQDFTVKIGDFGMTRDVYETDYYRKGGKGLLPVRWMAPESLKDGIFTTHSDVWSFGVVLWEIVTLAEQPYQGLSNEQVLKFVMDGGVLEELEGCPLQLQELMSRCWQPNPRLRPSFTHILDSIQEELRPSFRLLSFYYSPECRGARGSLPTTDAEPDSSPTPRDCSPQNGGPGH

[19] = biological target: Insulin receptor-related protein (Homo sapiens) (UniProt P14616); conditions: at 1 µM
[20] = biological target: T4, Tyrosine-protein kinase ITK/TSK (Homo sapiens) (UniProt Q08881); conditions: at 0.1 µM;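 note: mean percent inhibition of ITK from the GSK PKIS screen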
T4 sequence (whole entry): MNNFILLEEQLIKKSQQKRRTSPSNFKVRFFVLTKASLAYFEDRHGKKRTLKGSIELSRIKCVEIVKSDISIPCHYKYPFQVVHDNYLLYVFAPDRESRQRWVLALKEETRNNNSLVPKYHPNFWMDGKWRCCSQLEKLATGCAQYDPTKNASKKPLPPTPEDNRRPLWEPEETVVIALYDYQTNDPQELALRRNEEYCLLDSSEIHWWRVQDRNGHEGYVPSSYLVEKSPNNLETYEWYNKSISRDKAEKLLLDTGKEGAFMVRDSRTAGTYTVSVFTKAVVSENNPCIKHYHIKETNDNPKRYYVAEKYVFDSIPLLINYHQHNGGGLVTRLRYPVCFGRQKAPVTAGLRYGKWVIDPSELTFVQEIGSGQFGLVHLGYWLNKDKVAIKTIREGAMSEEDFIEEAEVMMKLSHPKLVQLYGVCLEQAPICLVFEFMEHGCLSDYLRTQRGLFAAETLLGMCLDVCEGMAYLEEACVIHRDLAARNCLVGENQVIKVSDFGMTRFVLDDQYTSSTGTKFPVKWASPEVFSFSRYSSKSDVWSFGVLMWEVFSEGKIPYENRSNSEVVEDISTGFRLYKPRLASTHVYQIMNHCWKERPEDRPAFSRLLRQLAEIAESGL

| Structure (SMILES) | inhibition [1] [%] | inhibition [2] [%] | inhibition [3] [%] | inhibition [4] [%] | inhibition [5] [%] | inhibition [6] [%] | inhibition [7] [%] | inhibition [8] [%] | inhibition [9] [%] | inhibition [10] [%] | inhibition [11] [%] | inhibition [12] [%] | inhibition [13] [%] | inhibition [14] [%] | inhibition [15] [%] | inhibition [16] [%] | inhibition [17] [%] | inhibition [18] [%] | inhibition [19] [%] | inhibition [20] [%] |
| --- | --- | --- | --- | --- | --- | --- | --- | --- | --- | --- | --- | --- | --- | --- | --- | --- | --- | --- | --- | --- |
| NCc1ccc(-n2c(-c3nonc3N)nc3cnccc32)cc1 | 6.1 | 3.75 | 3.27 | 19.4 | 6.04 | 6.13 | 7.01 | 12.5 | 49.6 | 1.24 | 0.2 | 6.26 | 10.4 | 5.71 | 8.21 | 8.46 | 8.17 | 3.81 | 2.5 | 1.67 |
| CCc1ccc(Oc2nccc(-c3c(-c4ccc(F)cc4)ncn3C3CCNCC3)n2)cc1 | -3 | 4.18 | 6.93 | 5.58 | 7.51 | 6.35 | 4.74 | 1.36 | 6.16 | 1.83 | 7.59 | 4.84 | 8.91 | 5.24 | 3.51 | 5.54 | 3.85 | 2.18 | 3.43 | 2.08 |
| O=C1NC(=O)C(c2cccc(Cl)c2)=C1Nc1ccc(Cl)c(C(=O)O)c1 | 2.04 | 4.93 | 2.75 | 5.47 | -3.79 | 3.32 | 12.2 | -0.3 | 10.7 | 0.43 | 6.23 | 3.57 | 3.65 | 2.14 | 3.35 | 4.57 | 7.53 | 1.75 | 1.42 | 1.1 |
| CCc1nccc2c1nc(-c1nonc1N)n2CC | 2.52 | 0.58 | 1.55 | 3.28 | -1.94 | -0.59 | 3.19 | -0.59 | 1.95 | 2.96 | 0.11 | 11.6 | 16.3 | -0.66 | 2.4 | 0.64 | 0.74 | -0.83 | -1.07 | 0.88 |
| COc1ccc(-c2ccc3c(NC(=O)C4CC4)n[nH]c3n2)cc1 | 3.42 | 3.2 | 0.74 | 5.12 | 5.49 | 1.77 | 1.31 | 1.02 | 1.62 | 1.9 | 4 | -0.93 | 5.16 | 1.17 | 0.43 | 1.07 | 3.1 | 0.55 | 0.43 | 0.61 |
| O=C(NCC1CC1)c1ccc(-c2cccc(C(=O)NC3CC3)c2)cc1 | -2.12 | 1.33 | -0.14 | 2.34 | 4.69 | 1.32 | 1.97 | 1.67 | 5.35 | 1.58 | 2.23 | 2.5 | 7.59 | 2.46 | 4.73 | 1.73 | 3.95 | 1.19 | 2.93 | 1.15 |
